High-throughput results: PubChem, National Center for Advancing Translational Sciences (NCATS)
FMDV antiviral: High Throughput Screening for Foot and Mouth Disease Virus Antivirals; Potency, µM (highest dose often 57.9 µM), usual class: inhibitors; FMDV antiviral cell-based qHTS; 410,000 compounds, 1.2% hits; calls by dose curve; tested in HEK293T cells; further: read-out not given here; nearly all actives have a fitted effect of over 45% in size
Marburg entry inh: qHTS for inhibitors of binding or entry into cells for Marburg Virus; Marburg virus pseudotyped entry inhibition, cell reporter; Potency, µM (doses to about 37.8 µM), hits mostly inhibitors; 300,000 compounds, 1.8% hits; AID 540276, 2011; calls by dose curve; tested in HEK293 cells
HCV inh: qHTS Assay for Inhibitors of Hepatitis C Virus (HCV); AID 651820, 2012; 340,000 compounds, 3.4% hits; Huh7.5.1 HCVcc-Cre infection, luciferase reporter, 44 h; Potency, µM (titrated, usually from 41.8 µM), usual class: inhibitors; active means well fitted inhibition curve with a large enough effect; inconclusive means small, poorly fitted or top-dose-only effect, or another doubt; inactive means no such curve, though single readings can be large or run the other way
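A cell-based infection assay in which seeded cells (1,000 per well) receive test compound after 4 h, are inoculated with HCVcc-Cre at approximately 0.5 moi, and are incubated 44 h before luminescence detection.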
HCMV antiviral: qHTS Assay for inhibitors of the human cytomegalovirus (HCMV); HFF cells, HCMV-luciferase reporter, 72 h; stronger effect = lower value; activity change, negative = inhibition, % at 57.5 µM; 410,000 compounds, 4.5% hits; in the data active means activity change below about -60%; inconclusive means no clear call, values can overlap the other calls; inactive means above about -39%
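Cell-based, HFFs, 1000 cells/well, 16 h 37C; cpds in DMSO + HCMV-luc, MOI 1 PFU/cell; 72 h 37C; OneGlo luminescence after 5 min RT; norm. to buffer vs Salinomycin 10uM.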
LASV entry inh: qHTS for Inhibitors of binding or entry into cells for Lassa Virus. Lassa virus pseudotype entry inhibition, cell reporter. Potency, µM (series often up to 37.9 µM), most hits filed as inhibitors. 300,000 compounds, 1.2% hits; calls by dose curve; tested in HEK293 cells; further: nearly all actives have a fitted effect of over 50% in size
SARS PLP yeast: qHTS of Yeast-based Assay for SARS-CoV PLP; S. cerevisiae expressing SARS-CoV PLpro, growth rescue; Potency, µM (doses to about 32.9 µM), usual class: activators; 330,000 compounds, 0.19% hits; AID 485353, 2010; calls by dose curve; further: nearly all actives have a fitted effect of over 55% in size
Each line names hits and unclear results; the compound was inactive in the other large screens; ! = not confirmed by another sample. Hits are enriched below; roughly 8% of the tested compounds scored in any of these assays.

O=c1c(-c2cccs2)cc(-n2c(=O)[nH]c3ccccc32)cn1-c1ccccc1	none (no result: FMDV antiviral, Marburg entry inh, HCV inh, LASV entry inh, SARS PLP yeast)
COc1cc(OC)c(Nc2nc3ccc(C)cc3n3nnnc23)cc1Cl	none (no result: Marburg entry inh, HCV inh, SARS PLP yeast)
CC(=NNc1nc2ccccc2o1)c1ncccn1	Marburg entry inh 0.4µM, HCV inh 3.5µM, HCMV antiviral -77, LASV entry inh 0.89µM (no result: SARS PLP yeast)
Cc1nn2c(C)c(C(=O)NC(C)c3ccccc3)cnc2c1-c1ccc(F)cc1 (stereo unspecified)	none (no result: Marburg entry inh, HCV inh, SARS PLP yeast)
COc1cc(O)c(C(C)=O)c(CC(=O)O)c1	HCV inh 3.2µM (no result: Marburg entry inh, LASV entry inh)
COCc1cc(C)nc2c1C(=O)NC(c1ccc(Br)cc1)N2Cc1ccccc1 (stereo unspecified)	Marburg entry inh inconclusive (no result: HCV inh, SARS PLP yeast)
COc1cccc(CN(C)CC(=O)Nc2cc3oc4ccccc4c3cc2OC)c1	Marburg entry inh inconclusive, HCV inh 16µM (no result: SARS PLP yeast)
Cc1c(CCOC(=O)c2ccc(N3CCOCC3)c([N+](=O)[O-])c2)sc[n+]1CC#N	FMDV antiviral inconclusive, Marburg entry inh inconclusive, HCV inh 16µM, LASV entry inh 13µM
CC(CCC(=O)OC[C@H]1O[C@H](C#Cc2ccccc2)C=C[C@H]1Oc1ccc(C)cc1)=NOC[C@@H](O)[C@H]1O[C@@H]2OC(C)(C)O[C@H]2[C@@H]1O	none (no result: FMDV antiviral, HCV inh, HCMV antiviral, SARS PLP yeast)
COCC(=O)Nc1cc(C(=O)N2CCC(c3ccccc3)CC2)cc2nc(-c3ccccc3)n(C)c12	none (no result: Marburg entry inh, HCV inh, HCMV antiviral, LASV entry inh, SARS PLP yeast)
O=[N+]([O-])c1ccc(Nc2ccccc2)c2nonc12	FMDV antiviral inconclusive, HCMV antiviral inconclusive (no result: Marburg entry inh, LASV entry inh)
Cc1ccc(C(=O)Nc2nc3ccccc3[nH]2)cc1	FMDV antiviral 11µM, Marburg entry inh 1.4µM, HCMV antiviral -84, LASV entry inh inconclusive
CC1CCN(C(=O)C2CCN(c3ncnc4c3nc3n4CCCCC3)CC2)CC1	FMDV antiviral inconclusive, HCMV antiviral inconclusive (no result: Marburg entry inh, LASV entry inh)
O=C(NCc1ccc(F)cc1)c1ccc2oc(=O)n(Cc3ccccc3)c2c1	LASV entry inh inconclusive (no result: Marburg entry inh, HCV inh, SARS PLP yeast)
CC(Sc1nnc2c(n1)[nH]c1ccccc12)C(=O)N(C)C1CCCCC1 (stereo unspecified)	FMDV antiviral inconclusive, Marburg entry inh inconclusive, HCV inh 6.3µM, HCMV antiviral -85, LASV entry inh inconclusive
Cc1ccc(NC(=O)c2ccc(CNS(=O)(=O)c3ccc4c(c3)C(C)(C)C(=O)N4C)cc2)cc1C	FMDV antiviral 35µM, LASV entry inh inconclusive (no result: Marburg entry inh, HCV inh, SARS PLP yeast)
Cc1nc2ccccc2c2oc(C(=O)Nc3ccc(C(C)C)cc3)cc12	FMDV antiviral inconclusive, HCV inh inconclusive, HCMV antiviral -68 (no result: Marburg entry inh, LASV entry inh)
CC(C)(C)C(C)(C)CN=CN1c2ccccc2-n2cccc2C1c1cccc(F)c1 (stereo unspecified)	none (no result: FMDV antiviral, Marburg entry inh, HCV inh, LASV entry inh, SARS PLP yeast)
COC(=O)C12OCC34C(CC5C(C)=C(O)C(=O)CC5(C)C3C(O)C1O)OC(=O)C(OC(=O)/C=C(\C)C(C)C)C24 (stereo unspecified)	Marburg entry inh inconclusive, HCV inh inconclusive, HCMV antiviral -98, LASV entry inh inconclusive (no result: SARS PLP yeast)
COc1ccccc1Nc1cc(C)nc2c(C)ccc([N+](=O)[O-])c12	FMDV antiviral inconclusive, Marburg entry inh inconclusive, HCV inh inconclusive, HCMV antiviral -67.3
CC1CCCCN1Cc1c(O)ccc2c(=O)c(-c3nc4ccccc4s3)c(N)oc12 (stereo unspecified)	FMDV antiviral inconclusive, Marburg entry inh 2.5µM, HCV inh 10µM, LASV entry inh inconclusive
CCc1nc(SCC(=O)N2CCCC2)c2ccccc2n1	HCV inh inconclusive, HCMV antiviral inconclusive (no result: FMDV antiviral)
O=C(N/N=C(\CC(=O)c1cccs1)C(F)(F)F)c1ccncc1	Marburg entry inh inconclusive, HCV inh inconclusive, HCMV antiviral -76, LASV entry inh inconclusive
COc1ccc2oc(C(=O)NCCc3ccccc3)c(C)c2c1	Marburg entry inh inconclusive, LASV entry inh 0.89µM
C[C@@]12C(C[C@H](O)[C@@]34C[C@@H](CCC13)[C@@H](CO)C4=O)[C@](C)(C(=O)O)CC[C@@H]2O (stereo partly specified)	none (no result: Marburg entry inh, HCV inh, LASV entry inh, SARS PLP yeast)
COc1cc(N2Cc3ccccc3C2)ccc1C=O	FMDV antiviral inconclusive, Marburg entry inh 7.9µM, LASV entry inh inconclusive
CN(C)c1ccc(C(=O)Nc2ccc(O)c3c(=O)cc(-c4ccccc4Cl)oc23)cc1	HCV inh 32µM (no result: Marburg entry inh, LASV entry inh)
O=C(O)c1ccc(CNCc2cccc(OCc3ccc(F)cc3)c2)cc1	HCMV antiviral inconclusive
CC(C)=CCN1C(=O)[C@@]2(CC(C)=CC[C@@H](COc3ccccc3)O2)c2ccccc21	LASV entry inh inconclusive (no result: FMDV antiviral, HCV inh, HCMV antiviral, SARS PLP yeast)
CN1/C(=C\C(=O)C[n+]2ccc(C(=O)c3ccccc3)cc2)C(C)(C)c2ccccc21	HCV inh inconclusive, HCMV antiviral -94.7 (no result: Marburg entry inh, LASV entry inh)
Cc1cc(NC(=O)Nc2cccc(Cl)c2)n(-c2ccccc2)n1	HCV inh inconclusive
Fc1ccccc1COc1ccc(Br)cc1CNCc1cccnc1	FMDV antiviral inconclusive, Marburg entry inh inconclusive, HCV inh inconclusive, LASV entry inh inconclusive
CC(C)(C)C(=O)/C(=C/c1ccncc1)n1cncn1	FMDV antiviral 11.2µM, Marburg entry inh 4.11µM, HCV inh 2.24µM, HCMV antiviral -99.8, LASV entry inh 10.3µM
Cn1c(SCC(=O)NC(C)(C)C)nnc1-c1ccc(C(C)(C)C)cc1	HCV inh inconclusive, HCMV antiviral -60 (no result: FMDV antiviral)
Cc1ccc(CN2C(=O)C(=O)c3cc(Br)cc(C)c32)cc1	FMDV antiviral inconclusive, Marburg entry inh inconclusive, HCMV antiviral -103, LASV entry inh inconclusive (no result: HCV inh, SARS PLP yeast)
CCOC(=O)C1(CCOc2ccccc2)CCN(Cc2nccn2CC)CC1	Marburg entry inh inconclusive, HCV inh inconclusive
CCN(CC)CCCNC(=O)CSc1c2c(nc3cc(Cl)ccc13)CCCC2	FMDV antiviral 32µM, Marburg entry inh inconclusive, HCV inh 10µM, HCMV antiviral -107!, LASV entry inh inconclusive
CCC(=O)NC(c1ccc(C)cc1)c1cc([N+](=O)[O-])c2cccnc2c1O (stereo unspecified)	FMDV antiviral inconclusive, Marburg entry inh inconclusive, HCV inh inconclusive, HCMV antiviral -97, LASV entry inh inconclusive, SARS PLP yeast 3.2µM
O=C(CNC(=O)c1cccc(F)c1)N/N=C/c1cccs1	HCMV antiviral -62 (no result: Marburg entry inh, LASV entry inh)
Cc1cccc2[nH]c3c(N4CC=C(c5ccc(F)cc5)CC4)ncnc3c12	FMDV antiviral 40µM, Marburg entry inh 11µM, HCV inh 13µM, HCMV antiviral inconclusive, LASV entry inh inconclusive
Cc1cccc(NC(=O)c2ccc(CNS(=O)(=O)c3ccc4c(c3)C(C)(C)C(=O)N4C)cc2)c1	FMDV antiviral 35µM, LASV entry inh inconclusive (no result: Marburg entry inh, HCV inh, SARS PLP yeast)
CN(C)C(=O)Nc1ccccc1CC[N+](=O)[O-]	none
O=C(Nc1ccc(CN2CCOCC2)cc1)c1ccc(-c2ccc(Cl)cc2Cl)o1	FMDV antiviral inconclusive, Marburg entry inh inconclusive, HCV inh inconclusive, HCMV antiviral -65
O=C1c2ccccc2S(=O)(=O)N1Cc1nc2ccccc2s1	FMDV antiviral inconclusive, Marburg entry inh inconclusive, HCMV antiviral -73, LASV entry inh 1µM
CN(C)c1ccc(C(=O)/C=C/c2cccnc2)cc1	HCMV antiviral -66.7 (no result: Marburg entry inh, LASV entry inh)
O=C(Nc1ccc(Cl)c(Cl)c1)N1N=CCC1c1ccccc1 (stereo unspecified)	Marburg entry inh inconclusive, HCV inh 10µM, HCMV antiviral -66, LASV entry inh inconclusive
CCCCc1c(C)c(C#N)c2[nH]c3ccccc3n2c1=O	FMDV antiviral 22µM, Marburg entry inh inconclusive, HCMV antiviral -73, LASV entry inh inconclusive
CCN(CC)C(=O)c1c(NC(=O)c2cccc(C)c2)sc2c1CCC(C)C2 (stereo unspecified)	LASV entry inh inconclusive (no result: HCV inh, SARS PLP yeast)
CC(Sc1nnc2c(n1)[nH]c1ccccc12)C(=O)NC1CCCCC1 (stereo unspecified)	FMDV antiviral inconclusive, Marburg entry inh 4.5µM, HCV inh 5.6µM, LASV entry inh inconclusive
CC(=O)c1ccc(OCCNS(=O)(=O)c2ccc(-n3cnnn3)cc2)cc1	none
